Test [1] can be described thus: P-glycoprotein substrates identified in KB-8-5-11 adenocarcinoma cell line, qHTS therapeutic library screen (AID 1346987). Note: nearly all actives have a fitted effect of over 65% in size. Note: potency is the fitted concentration of half-maximal effect. In a few lines: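 P-gp-mediated resistance screen: KB-8-5-11 cells treated 72 h with compounds in dose-response. CellTiter-Glo viability.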
Test [2] can be described thus: NS1 protein of Zika virus - qHTS assay to identify small molecule inhibitors in human HEK 293 cells (AID 1347053).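 Note: series mostly up to about 46 µM; plate controls were infected untreated cells for no effect and uninfected cells for full effect; nearly all actives have a fitted effect of over 55% in size.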 In a few lines: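 HEK 293 cells, seeded 20 h at 37 C, were pretreated with compound 1 h, then infected with ZIKV MR766 (MOI = 0.5) for 24 h. NS1 was read by TR-FRET with two anti-NS1 antibodies, normalized to uninfected and infected wells.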
The nature of test [3]: qHTS of pediatric cancer cell lines to identify multiple opportunities for drug repurposing: Primary screen for TC32 cells (AID 1347089). For activity change, negative = cytotoxic: % is set by controls: 0 for no effect and ±100 for the full control effect. Note: nearly all actives have a fitted effect of over 60% in size. Note: potency is the fitted concentration of half-maximal effect. In a few lines: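 Luminescent ATP read-out (CellTiter-Glo) of metabolically active TC32 cells after 48 h exposure. Concentration-response curves came from 11-point (MIPE, 0.78 nM–46 µM) or 8-point (NPC, 0.59 nM–46 µM) primary titrations; follow-up used 11 points.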

The nature of test [4]: qHTS of pediatric cancer cell lines to identify multiple opportunities for drug repurposing: Primary screen for DAOY cells (AID 1347090).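 Note: series mostly up to about 46 µM; plate controls were DMSO for no effect and bortezomib for full effect; nearly all actives have a fitted effect of over 55% in size.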 The procedure, abridged:
(§1)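 Cell viability, CellTiter-Glo luminescence; 500-1,000 cells/well, 8- or 11-point titration, 48 h compound exposure at 37 degrees C, 5% CO2. Controls: DMSO neutral, bortezomib 2.3 µM final as positive.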

A short description of test [5]: qHTS of pediatric cancer cell lines to identify multiple opportunities for drug repurposing: Primary screen for SJ-GBM2 cells (AID 1347091).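 Note: plate controls were DMSO neutral control for no effect and bortezomib for full effect.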 The procedure, abridged: as §1
Test [6] is described as follows: qHTS of pediatric cancer cell lines to identify multiple opportunities for drug repurposing: Primary screen for NB-EBc1 cells (AID 1347095).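 Note: plate controls were DMSO neutral control for no effect and bortezomib for full effect.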 In a few lines: (§2)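 Primary screen of approved and investigational compounds on cells in growth media at 37 degrees C, 5% CO2. MIPE set at 11-point and NPC set at 8-point dilutions; viability scored by ATP-based luminescence at 48 hours.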

Test [7] in a line: qHTS of pediatric cancer cell lines to identify multiple opportunities for drug repurposing: Primary screen for U-2 OS cells (AID 1347096).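 Note: plate controls were DMSO wells for no effect and bortezomib positive control wells for full effect; nearly all actives have a fitted effect of over 50% in size.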 In a few lines: (§3)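 Cells (500-1,000/well) rested 5 h, then received compounds for 48 h; metabolically active cells were measured by CellTiter-Glo luminescence. Final concentrations spanned up to 46 µM (MIPE, 11-point) or 0.59 nM-46 µM (NPC, 8-point) in primary screens, 11-point in follow-ups.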

Test [8] is described as follows: qHTS of pediatric cancer cell lines to identify multiple opportunities for drug repurposing: Primary screen for Saos-2 cells (AID 1347097). For activity change, negative = cytotoxic: % is set by controls: 0 for no effect and ±100 for the full control effect. Note: nearly all actives have a fitted effect of over 40% in size. Note: potency is the fitted concentration of half-maximal effect. The procedure, abridged:
as §2

A short description of test [9]: qHTS of pediatric cancer cell lines to identify multiple opportunities for drug repurposing: Primary screen for SK-N-SH cells (AID 1347098). Note: % is set by controls: 0 for no effect and ±100 for the full control effect; nearly all actives have a fitted effect of over 65% in size. In a few lines:
as §3

A short description of test [10]: qHTS of pediatric cancer cell lines to identify multiple opportunities for drug repurposing: Primary screen for NB1643 cells (AID 1347099).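 Note: plate controls were DMSO neutral control for no effect and bortezomib positive control for full effect; nearly all actives have a fitted effect of over 50% in size.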 In a few lines:
as §2

Test [11] in a line: qHTS of pediatric cancer cell lines to identify multiple opportunities for drug repurposing: Primary screen for LAN-5 cells (AID 1347100).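 Note: plate controls were DMSO neutral control for no effect and bortezomib positive control for full effect.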 In a few lines: as §3
The nature of test [12]: qHTS of pediatric cancer cell lines to identify multiple opportunities for drug repurposing: Primary screen for SK-N-MC cells (AID 1347093).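 For activity change, negative = cytotoxic: series mostly up to about 46 µM; plate controls were DMSO neutral control for no effect and bortezomib for full effect.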 Note: potency is the fitted concentration of half-maximal effect. The procedure, abridged:
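Metabolically active cells were quantified by ATP-dependent luminescence (CellTiter-Glo, 15 min at room temperature) following 48 h treatment. Cells had been plated at 500-1,000 per well and settled for 5 h beforehand.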

Test [13] is described as follows: qHTS of pediatric cancer cell lines to identify multiple opportunities for drug repurposing: Primary screen for A673 cells (AID 1347092). Note: % is set by controls: 0 for no effect and ±100 for the full control effect; nearly all actives have a fitted effect of over 45% in size. The procedure, abridged: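 Cell viability of A673 measured by CellTiter-Glo ATP luminescence after 48 hours compound exposure. Dilution series spanned 0.78 nM to 46 µM (MIPE, 11-point) or 0.59 nM to 46 µM (NPC, 8-point); bortezomib 2.3 uM positive control.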

Test [14] can be described thus: qHTS of pediatric cancer cell lines to identify multiple opportunities for drug repurposing: Primary screen for BT-37 cells (AID 1347094).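 Note: series mostly up to about 57 µM; plate controls were DMSO for no effect and bortezomib for full effect.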 The procedure, abridged: as §2

In PubChem BioAssay (NCATS) one finds Potency, activity change, negative = inhibition and activity change, negative = cytotoxic data, which are given here for twelve molecules.

Where “and” joins values, the source holds several entries; their conditions need not be identical. Equal values may be shown once. Records with an inconclusive call do not appear. Unmarked numbers belong to inactive results. Calls of active or inactive are those of the source. Calls come from the whole dose curve; as a rule, active = well fitted curve in the direction sought with a large enough effect; inconclusive = small, poorly fitted or top-dose-only effect, or another doubt; inactive = no such curve, though single readings can be large; an effect the other way counts as inactive or inconclusive.

As for `OC[C@H]1O[C@@H](O[C@@H]2[C@@H](CO)O[C@](O)(CO)[C@H]2O)[C@H](O)[C@@H](O)[C@H]1O`, the Potency result in [1], in test [2], in [3], in test [4], in test [5] and in test [6] was “inactive” in each case. Moreover, the Potency entry in test [7], in test [8], in test [9], in [10] and in [11] was “inactive” each time.

Turning to `CC(=O)O[C@@]12CO[C@@H]1C[C@H](O)[C@@]1(C)C(=O)[C@H](O)C3=C(C)[C@@H](OC(=O)[C@H](O)[C@@H](NC(=O)OC(C)(C)C)c4ccccc4)C[C@@](O)([C@@H](OC(=O)c4ccccc4)[C@H]21)C3(C)C`, the Potency in test [1] is 6.51 µM (active) and 4.11 µM (active); in test [3], 2.6 nM (active); in [12], 1 nM (active). Further, the Potency result in test [2] and in [7] was “inactive” in each case.

Consider `CCCCC/C(C=O)=C\c1ccccc1`, for which the Potency entry in test [1], in [2], in [3], in [5], in test [13] and in test [12] was “inactive” in each case. Moreover, the Potency result in test [14], in test [6], in test [7], in [9], in test [10] and in [11] was “inactive” throughout. Further, the Potency in test [8] is 53100 nM (active).

`OCC(CO)N[C@H]1C[C@](O)(CO)[C@@H](O)[C@H](O)[C@H]1O`: the Potency result in [1], in test [2], in test [3], in test [5], in test [13] and in [12] was “inactive” in each case. The Potency result in [6], in test [7], in test [8], in test [10] and in test [11] was “inactive” each time.

As to `CCn1cc(C(=O)O)c(=O)c2cnc(N3CCNCC3)nc21`, the Potency result in test [1], in test [2], in test [3], in test [5], in test [12] and in test [14] was “inactive” in each case. The Potency result in [6], in test [7], in [8], in test [9], in [10] and in test [11] was “inactive” throughout.

`C[C@H]1O[C@H](O[C@H]2[C@H](O)[C@@H](O)[C@@H](O[C@H]3[C@H](O)[C@@H](O)[C@H](O)O[C@@H]3CO)O[C@@H]2CO)[C@H](O)[C@@H](O)[C@@H]1N[C@H]1C=C(CO)[C@@H](O)[C@H](O)[C@H]1O`: the Potency entry in test [1], in [2], in test [3], in test [5], in test [13] and in [12] was “inactive” throughout. Moreover, the Potency entry in [14], in test [6], in [7], in [8], in test [9] and in [10] was “inactive” in each case. Besides, the Potency result in [11] was “inactive”.

Turning to `[O-][n+]1cccc(CO)c1`, the Potency result in test [1], in [2], in [3], in test [5], in [13] and in [12] was “inactive” throughout. Further, the Potency entry in [14], in test [6], in [7], in test [8], in test [9] and in [10] was “inactive” each time. Besides, the Potency entry in [11] was “inactive”.

On to `Cn1cc[nH]c1=S`, for which the Potency entry in test [1], in [2], in [3], in [5], in test [13] and in test [6] was “inactive” each time. Besides, the Potency result in test [7], in test [8], in test [9], in test [10] and in test [11] was “inactive” each time.

With `C/C(=C(\CCOP(=O)(O)O)SC(=O)c1ccccc1)N(C=O)Cc1cnc(C)nc1N`, in [1], the Potency result was “inactive”. In test [2], the activity change, negative = inhibition is 3.35% [at 4.81 µM]. Also, the activity change, negative = cytotoxic in test [3] was 9.22% [at 4.81 µM]; in test [4], 7.92% [at 4.84 µM]; in test [5] it was 25.6% [at 4.84 µM]; in test [6] it was 16.5% [at 4.84 µM]; in test [7] it was 14.8% [at 4.84 µM]; in test [8], -7.29% [at 4.84 µM]. In addition, the activity change, negative = cytotoxic in test [10] was 16.8% [at 4.84 µM]; in test [11] it was 5.99% [at 4.84 µM].

As for `C[C@@H]1C[C@H]2[C@@H]3C[C@H](F)C4=CC(=O)C=C[C@]4(C)[C@@]3(F)[C@@H](O)C[C@]2(C)[C@@]1(O)C(=O)CO`, the Potency entry in test [1], in test [2], in test [3], in test [4], in [5] and in [6] was “inactive” in each case. In addition, the Potency result in test [7], in test [8], in test [10] and in test [11] was “inactive” throughout.

With `CCOc1nc2cccc(C(=O)O)c2n1Cc1ccc(-c2ccccc2-c2nn[nH]n2)cc1`, the Potency result in test [1], in test [2], in test [3], in [5], in test [13] and in test [14] was “inactive” throughout. The Potency result in test [6], in [7], in test [8], in test [9], in test [10] and in test [11] was “inactive” throughout.

With `CC1(C)S[C@@H]2[C@H](NC(=O)Cc3ccccc3)C(=O)N2[C@H]1C(=O)O` (tested in a mixture with another compound), the Potency entry in test [1], in test [2], in test [3], in [5], in test [13] and in test [12] was “inactive” in each case. In addition, the Potency result in test [6], in [7], in test [8], in test [9], in [10] and in test [11] was “inactive” throughout.
